Only some compounds are listed: those with a hit (about 3.4% of all), similar ones and a draw of the others.
IMPase Li cell = membrane-permeable IMPase blocker, potentiated with lithium; CHO-M1 cells, IP1 TR-FRET (IP-One), carbachol + lithium; 210,000 tested, 0.35% active; Potency, µM (doses to about 59.4 µM), most hits filed as inhibitors;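 further: IP1 builds up when IMPase is blocked and the TR-FRET signal falls; nearly all actives have a fitted effect of over 50% in size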
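Concentration–response in CHO-M1 cells, lithium-potentiated; 30 min at 37C. IP1 detected by competitive TR-FRET after 10 min lysis at RT. Hill-fitted AC50.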
HTT ATP protect = protects HTT-Q103 PC12 cells, measured by ATP | PC12 HTT-Q103 induced, cytoprotection, ATP luminescence, 40 h | Potency, µM (titrated, usually from 56.4 µM), hits mostly activators | 230,000 tested, 0.14% active | AID 1471; further: nearly all actives have a fitted effect of over 45% in size
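Quantitative HTS on tebufenozide-induced (100 nM) PC12 cells expressing HTTQ103 exon 1–GFP; compounds tested as a concentration series; survival measured via cellular ATP.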
PNC assembly inh = inhibitors of perinucleolar compartment assembly. 140,000 tested, 3.1% active. activity change (PNC), negative = inhibition, % at 10 µM. PC3M PTB-GFP, PNC prevalence imaging, 16 h; active compounds read low;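 active means readout at or below -70, meaning at least 70% loss of cells showing the perinucleolar compartment, a nuclear body marking cancer cells; inconclusive means readout between -30 and a set limit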
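PC3M cells stably expressing PTB-GFP, 750–1000 cells/well, treated 16 h at 37 °C with compound (23 nl of library stock), in duplicate. After paraformaldehyde fixation and Hoechst stain, imaged at 20x; PNC prevalence scored by image analysis.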
HttQ103 aggreg = inhibitors of mutant huntingtin aggregate formation in PC12 cells; PC12 HttQ103-GFP aggregates, Acumen cytometry, 40 h; Potency, µM (top dose mostly 46.1 µM), actives largely listed as inhibitors; 220,000 tested, 1.1% active; further: nearly all actives have a fitted effect of over 60% in size
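PC12 cells with ecdysone-inducible HTT exon1 Q103-GFP, induced by 100 nM tebufenozide, given compounds in a concentration series. GFP aggregates (1–25 um, 6 SD above background) counted in lysates by laser-scanning cytometry, 488 nm excitation.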
NPSR antag = neuropeptide S receptor (human) antagonism, cAMP; Q6W5P4; CHO-NPSR cells, cAMP TR-FRET, antagonist mode; Potency, µM (titrated, usually from 38.3 µM), usual class: inhibitors; 220,000 tested, 1% active; AID 1461; further: nearly all actives have a fitted effect of over 50% in size
Target sequence (Q6W5P4 whole entry, looked up): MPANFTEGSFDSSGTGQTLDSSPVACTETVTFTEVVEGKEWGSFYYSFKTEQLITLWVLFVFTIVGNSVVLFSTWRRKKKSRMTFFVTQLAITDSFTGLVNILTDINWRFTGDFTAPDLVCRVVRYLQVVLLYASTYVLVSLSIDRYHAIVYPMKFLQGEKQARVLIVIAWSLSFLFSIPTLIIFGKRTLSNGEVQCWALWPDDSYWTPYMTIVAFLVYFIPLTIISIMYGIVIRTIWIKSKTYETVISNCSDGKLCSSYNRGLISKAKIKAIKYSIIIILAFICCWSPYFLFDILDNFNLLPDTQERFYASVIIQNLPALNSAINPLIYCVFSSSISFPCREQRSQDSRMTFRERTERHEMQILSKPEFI
IMPase cell inh = cell-permeable inhibitors of inositol monophosphatase (IMPase) | 120,000 tested, under 10 active | inhibition (IP1 accumulation), % at 46.1 µM | CHO-M1 cells, IP1 accumulation, HTRF TR-FRET ratio | AID 901 | P97697; active means well fitted curve in the direction sought with a large enough effect in the signal ratio, not every such curve was filed as active; inconclusive means small, poorly fitted or top-dose-only effect, or a change in a side signal; inactive means no such curve, though single readings can be large or run the other way; the % refers to the signal ratio;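 further: cells stimulated with carbachol in lithium chloride buffer; higher means more IMPase inhibition seen as more IP1 and lower FRET ratio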
Target sequence (P97697 whole entry, looked up): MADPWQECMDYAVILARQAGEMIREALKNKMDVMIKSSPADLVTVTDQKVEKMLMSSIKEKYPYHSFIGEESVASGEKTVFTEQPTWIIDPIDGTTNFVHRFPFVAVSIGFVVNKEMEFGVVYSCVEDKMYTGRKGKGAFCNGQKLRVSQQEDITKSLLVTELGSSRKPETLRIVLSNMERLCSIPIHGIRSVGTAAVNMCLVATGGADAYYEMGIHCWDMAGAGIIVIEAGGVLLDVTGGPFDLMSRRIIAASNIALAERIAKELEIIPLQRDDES
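In this qHTS, compounds (final up to 46 uM) act on CHO-M1 cells that are then activated through the M1 receptor with carbachol, in pH 7.4 buffer containing 50 mM LiCl, for 30 min. IP1 accumulation is quantified by the IP-One immunoassay.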
Hits are given with their value; n = inactive; u = inconclusive; x = not tested or not shown; [ ] = remark or other dose. Unless noted, the call rests on the fitted dose curve; in most records, active means well fitted curve in the direction sought with a large enough effect; inconclusive means small, poorly fitted or top-dose-only effect, or another doubt; inactive means no such curve, though single readings can be large; an effect the other way counts as inactive or inconclusive.

SMILES	IMPase Li cell	HTT ATP protect	PNC assembly inh	HttQ103 aggreg	NPSR antag	IMPase cell inh
O=C1c2ccc(Oc3ccc4c(c3)C(=O)N(CCCO)C4=O)cc2C(=O)N1CCCO	n	n	n	5.62µM	n	n
COc1ccc(Oc2ncc3nc(-c4ccccc4)c(=O)n(CCC#N)c3n2)cc1	n	n	x	x	x	x
Cc1ccc(S(=O)(=O)Nc2ccc3nc(N)sc3c2)cc1	n	n[10 µM]	n	u	n	n
C=CCSC(=C(C#N)C#N)c1cc2c([nH]1)CCCC2	n	11.2µM	n	u	12.6µM	n
CN1CCN(c2cc(-c3ccoc3)ncn2)CC1	n	n	x	x	x	x
O=C(C#Cc1ccccc1)c1cccc([N+](=O)[O-])c1	n	n	n	13µM	u	n
Cc1cccc(/N=C/c2sc3ccccc3c2O)n1	x	n[10 µM]	x	n[9.22 µM]	n	x
O=C(O)CCCn1nc(C(F)(F)F)c2c1CCCCC2	n	n	-92	u	n	n
N[C@@](C(=O)O)(c1ccc(P(=O)(O)O)cc1)C1CC1	n	n	x	x	x	n
O=C(Nc1ccc2[nH]c(=O)c(=O)[nH]c2c1)c1cccc(F)c1	x	x	x	x	x	n
O=S(=O)(Cc1cc(Oc2ccccc2)nc(-c2ccccc2)n1)c1ccccc1	n	n	-102	n	u	n
CC1(C)Cc2c(C#N)c(N3CCN(C(=O)c4ccccc4Cl)CC3)nc(-c3ccco3)c2CS1	n	n	n	n	u	n
N/C(=N\OC(=O)Oc1ccccc1)c1cccc([N+](=O)[O-])c1	n	n[10 µM]	n	n	n	x
O=C(NC(NC(=S)Nc1ccc(Cl)cc1Cl)C(Cl)(Cl)Cl)c1cccc([N+](=O)[O-])c1 (stereo not drawn)	n	n	n	u	10µM	n
Cc1ccc(C(=O)NC(=S)Nc2cccc(NC(=O)c3ccccc3)c2)cc1[N+](=O)[O-]	n	n[10 µM]	-93	n	n	x
COc1ccc2[nH]c3c(NCCC4=CCCCC4)ncnc3c2c1	n	n	x	13µM	n	x
Cn1c(=O)c(=O)n(C)c2cc(S(=O)(=O)N3CCCC3C(=O)NCc3cccnc3)ccc21 (stereo not drawn)	x	n[10 µM]	x	n[9.22 µM]	n	x
c1ccc(CN2CCN(c3nc(NCc4ccco4)c4ccccc4n3)CC2)cc1	n	n	n	u	10µM	n
O=C(O)c1ccc(S(=O)(=O)c2ccc3c(c2)C(=O)N(NC(=O)c2cccnc2)C3=O)cc1	x	n[10 µM]	x	n[9.22 µM]	n[7.67 µM]	x
COc1ccc(-n2c(=O)c(CCc3ccccc3)nc3cnc(OC)nc32)cc1	n	n	x	x	x	x
O=C(Nc1ccc2c(c1)OCCO2)C1CCCN(S(=O)(=O)c2cccc3nsnc23)C1 (stereo not drawn)	n	n	-113	n[9.22 µM]	n	n
O=S(=O)(CCc1ccccc1)/N=C/c1cccs1	n	n	-103	n	n	n
CCn1c(=O)c(C(=O)Nc2ccc(C(C)=O)cc2)nc2ccccc21	x	x	x	x	x	n
Fc1ccc(CSc2nncn2NC/C=C/c2ccccc2)cc1	n	n[10 µM]	-83.2	n	n	n[1.84 µM]
C=CC[n+]1ccc(/C=C2\C=Cc3cc(C)ccc3N2CC)c2ccccc21	n	n	x	2.2µM	u	x
SMILES	IMPase Li cell	HTT ATP protect	PNC assembly inh	HttQ103 aggreg	NPSR antag	IMPase cell inh
OCCN1CCN(c2nc(NCc3ccco3)c3ccccc3n2)CC1	n	n[10 µM]	-88.0	n	n	u
CCc1cc2cc(C)c(C)cc2nc1SCC(=O)Nc1cc(C)on1	u	n[10 µM]	x	n[9.22 µM]	n	x
COc1ccc(-c2noc(CCC(=O)NCc3ccc(OC)cc3OC)n2)cc1	x	x	x	x	x	n
O=C(O)C/C(=C\c1ccccc1)C(=O)O	n	n[10 µM]	x	x	x	x
CN=C(Nc1ccc(C(=O)OC)cc1)SC1CC(=O)N(c2ccccc2F)C1=O (stereo not drawn)	n	n[10 µM]	-108	u	n	n
O=C1N/C(=N\N=C\c2cccnc2)SC1Cc1ccc(SC(F)F)cc1 (stereo not drawn)	n	n[10 µM]	n	5.6µM	u	n
COCCn1c(=O)c(CCc2ccccc2)nc2cnc(Oc3cccc(Cl)c3)nc21	n	n	x	x	x	x
N#CCCCSc1nnnn1-c1cc(C(F)(F)F)cc(C(F)(F)F)c1	n	n	x	x	x	x
Nc1c(C(=O)NCc2ccco2)sc2nc(N3CCOCC3)c3c(c12)CCCC3	10µM	n	n	n	n	n
COCC(=O)Nc1nc2ccccc2s1	n	n	n	n	n	n
COCCCNC(=O)COc1ccc(Br)cc1Cl	n	x	-89.8	n	n	x
Cc1[nH]c2ccccc2c1C(=O)C(=O)NCCc1ccc(S(N)(=O)=O)cc1	n	x	u	n	n	x
COc1ccc(CNc2ccc(-c3ccc(OC)cc3)nn2)cc1	n	n[10 µM]	-88	n	n	n[9.22 µM]
COC(=O)/C=C1\N/C(=N\c2nc(C)cc(C)n2)N(c2ccc(C)c(C)c2)C1=O	n	n[10 µM]	u	n	n	x
CCN1/C(=C/c2cc[n+](CCCS(=O)(=O)[O-])c3ccccc23)Sc2ccccc21	n	n[10 µM]	x	n	n	x
COc1ccc(OC)c(S(=O)(=O)Nc2cc(OC)c(Cl)cc2OC)c1	n	n	n	n	u	u
O=C(Cn1cnnn1)Nc1ccccc1Cc1ccccc1	n	n	-100	n	n	n
COc1cc(CN2CCNC(=O)C2CC(=O)O)cc(OC)c1 (stereo not drawn)	n	n[10 µM]	x	n[9.22 µM]	n	x
Cc1ccc(/C=C2\Oc3c(ccc(O)c3CN3CCN(C)CC3)C2=O)cc1	n	n	x	n	7.9µM	x
O=[N+]([O-])c1ccc(-c2nc3ccc([N+](=O)[O-])cc3[nH]2)cc1	n	n	u	18µM	n	n
NC(=NCCC[C@H](N)C(=O)O)NO	n	n[1.9 µM]	x	x	n	n
O=C(O)C1=C(CSc2nnnn2CS(=O)(=O)O)CS[C@@H]2[C@H](NC(=O)[C@H](O)c3ccccc3)C(=O)N12	x	n	x	n	x	x
Cc1ccccc1-n1c(C)nnc1SCC(=O)N1CCc2ccccc2C1	n	x	-107	n	n	x
CCOc1cc(N2CCOCC2)c(OCC)cc1NC(=O)CN1C(=O)C2C3C=CC(C3)C2C1=O (stereo not drawn)	n	n[10 µM]	x	n	n	x
c1ccc(C2OC3c4cccc5cccc(c45)C3N2c2ccccc2)cc1 (stereo not drawn)	n	n[10 µM]	n	11µM	n	n
Cc1cc2nc(CCN(Cc3cccnc3)C(=S)Nc3ccccc3)[nH]c2cc1C	u	n[10 µM]	-86	n	n	n[1.84 µM]
COc1ccc(-c2nnn(CC(=O)N3CCOCC3)n2)cc1	n	n	n	n[1.84 µM]	n	n
COc1ccc(CN(C(=O)Cc2c[nH]c3ccccc23)C(C(=O)NC2CCCCC2)c2ccc(C)o2)cc1 (stereo not drawn)	n	n[10 µM]	u	u	u	n
O=c1c(-c2cccs2)nc2cncnc2n1Cc1ccccc1	n	n	x	x	x	x
COc1cc2oc(=O)cc(C)c2c(OC)c1OC	n	x	n	n	n	x
